This is an account of results in PubChem BioAssay (NCATS).

Records with an inconclusive call do not appear. Active and inactive are the calls of the source. Unless noted, the call rests on the fitted dose curve; in most records, active means well fitted curve in the direction sought with a large enough effect; inconclusive means small, poorly fitted or top-dose-only effect, or another doubt; inactive means no such curve, though single readings can be large; an effect the other way counts as inactive or inconclusive.

For test [1], the target named is Lysosomal acid glucosylceramidase (Homo sapiens) (UniProt P04062). The test is described as follows: Glucocerebrosidase-p2 (AID 348; in the data active means potency below about 10 µM; further: potency means the concentration at half of the fitted maximal effect). The note with it: purified GBA, blue fluorogenic substrate, 40 min. The method in brief: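 Compounds titrated from 0.6 nM upwards against 0.2 nM enzyme in pH 5.9 citric acid/KH2PO4, taurocholate, tween-20; blue fluorogenic substrate 80 uM, 40 min room temperature, stopped and read Ex 365/Em 440 for AC50.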

Test [2] is described as follows: AP1 Signaling Pathway (AID 357; active means well fitted curve in either direction with a large enough effect, not every such curve was filed as active;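 further: ME-180 reporter cells stimulated with EGF at its EC50 level; on the % scale 0 is the no-effect control and ±100 the full control effect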). As to conditions: ME-180 AP-1-bla reporter, EGF-induced, beta-lactamase ratio, 5 h; at 7.69 µM (top of the series) unless noted. The method in brief: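 Titration-series screen for positive or negative modulators of EC50 EGF-induced signaling in ME-180 cells carrying an AP-1-driven beta-lactamase reporter. After 5 hours at 37 degrees Celsius, CCF4 460nm/530nm emission ratio gave %Activity; AC50 values derived.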

The target in test [3] is Cytochrome P450 1A2 (Homo sapiens) (UniProt P05177). Kind of test: p450-cyp1a2 (AID 410; calls by dose curve; further: potency means the concentration at half of the fitted maximal effect). As to conditions: recombinant CYP1A2, luciferin-ME demethylation, luminescence; series mostly up to 57 µM. Put shortly: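 Inhibition was calculated relative to 57 uM furafylline (full inhibition). The reaction used human CYP1A2 at 20nM with Luciferin-ME at its Km, 100uM, driven by an NADPH-regenerating system for 60 min at room temperature.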

Test [4] can be described thus: NFAT Signaling Pathway (AID 444; active means well fitted curve in either direction with a large enough effect, not every such curve was filed as active;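 further: carbachol stimulus at about its EC50 of 1 µM final; on the % scale 0 is the no-effect control and ±100 the full control effect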). As to conditions: Jurkat NFAT-bla M1, carbachol, beta-lactamase ratio, 5 h; at 7.69 µM (top of the series) unless noted. The method in brief:
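Read-out: CCF4 FRET ratio (460 nm/530 nm) after 1 h RT dye loading, used for %activity and AC50 from titration series. Cells: Jurkat NFAT-β-lactamase/M1 line, treated with compound plus 1 uM carbachol for 5 h, 37 °C.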

Test [5] is described as follows: Stat Signaling Pathway (AID 446; active means well fitted curve in either direction with a large enough effect, not every such curve was filed as active;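 further: ME-180 cervical cancer cells given 40 pM IL-6 alongside compound; SIE-controlled beta-lactamase reporter measured as 460/530 nm FRET emission ratio; on the % scale 0 is the no-effect control and ±100 the full control effect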). The note with it: ME-180 SIE beta-lactamase reporter, IL-6 stimulated, 5 h; at 7.69 µM (top of the series) unless noted. Put shortly: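 ME-180 SIE-bla cells; overnight plating; cpd + IL-6 40 pM, 5 h, 37 C; LiveBLAzer 2.5 h RT; 460/530 nm emission ratio. Normalized to 300 pM IL-6 and 125 nM JAK inhibitor controls.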
Test [6] addresses Glucocorticoid receptor (Homo sapiens) (UniProt P04150). Kind of test: GR-GFP Redistribution (AID 450;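 active means compounds whose dose series gives a full or clear partial fitted curve of increased nuclear translocation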; further: potency means the concentration at half of the fitted maximal effect). As to conditions: U2OS GR-GFP nuclear translocation, laser cytometry, 2 h.
Test [7] shares this target. The test is described as follows: GR-EFC Redistribution (AID 451; calls by dose curve; further: potency means the concentration at half of the fitted maximal effect). As to conditions: CHO-K1 GR-EFC translocation, beta-gal luminescence, 2 h. Put shortly: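 Translocation of GR-ED fusion to nuclear EA restores b-gal, read by luminescence after 1 h room-temperature detection. Engineered CHO-K1 biosensor cells, 1,000/well, exposed 2 h at 37 C to titrations up to 46 uM final.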

Test [8] addresses Mitogen-activated protein kinase 10 (Mus musculus) (UniProt Q61831). Kind of test: JNK3 AlphaScreen Assay (AID 530; active means well fitted curve in either direction with a large enough effect, not every such curve was filed as active;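 further: kinase came from lysate of stimulated human HepG2 cells; signal reports phosphorylation of biotinylated GST-cJun 1-79 at Ser73 with 10 µM ATP; on the % scale 0 is the no-effect control and ±100 the full control effect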). As to conditions: JNK3 lysate, c-Jun phosphorylation; series mostly up to 57.1 µM. The method in brief:
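Room-temperature AlphaScreen kinase assay; pre-activated HepG2 lysate as JNK3 source, biotin-GST-cJun(1-79) substrate, 10 uM ATP, compound 15 min preincubation.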

Test [9] concerns the target Cytochrome P450 2C9 (Homo sapiens) (UniProt P11712). Kind of test: qHTS Assay for Inhibitors and Substrates of Cytochrome P450 2C9 (AID 883). Further: potency means the concentration at half of the fitted maximal effect; nearly all actives have a fitted effect of over 60% in size. As to conditions: recombinant CYP2C9, luciferin-H luminescence, 60 min; series mostly up to 57.1 µM. Put shortly:
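Inhibition of CYP2C9 is scored as loss of luminescence, with 57uM sulphaphenazole defining 100% inhibition. Substrate Luciferin-H is used at 100uM, equal to its KM; enzyme at 10nM in 25mM KPO4, 60 min at 37C with NADPH regeneration.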
(In qHTS, concentration-response curves come from the screen itself.)

For test [10], the target named is Cytochrome P450 3A4 (Homo sapiens) (UniProt P08684). Kind of test: qHTS Assay for Activators of Cytochrome P450 3A4 (AID 885). Further: nearly all actives have a fitted effect of over 65% in size. Further: potency means the concentration at half of the fitted maximal effect. As to conditions: recombinant CYP3A4, Luciferin-PPXE luminescence, 60 min; series mostly up to 57.1 µM. Put shortly:
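20nM CYP3A4 + 25uM Luciferin-PPXE (=KM), 200mM KPO4; cpd 10 min RT; NADPH regen, 60 min RT; stop w/ detection buffer, 20 min; luminescence. Normalized to 57 uM ketoconazole.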

A short description of test [11]: qHTS Assay for Identification of Small Molecule Agonists for Hypoxia Response Element Signaling Pathway (AID 914; active means well fitted activation curve with a large enough effect in the signal ratio, with a control signal flat, not every such curve was filed as active; the % refers to the signal ratio; further: % of control where 0% means no effect). As to conditions: ME-180 (cervical carcinoma) HRE-bla reporter, beta-lactamase ratio, CoCl2, 17 h; activation: stronger effect = higher value. The method in brief:
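Compounds in a titration series were added to ME-180 reporter cells alongside an EC50 level of CoCl2. After 17 hours, beta-lactamase activity was read as the 460nm/530nm emission ratio of CCF4, giving AC50 values.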

Test [12] is described as follows: qHTS Assay for Lipid Storage Modulators (AID 1519; calls by dose curve). As to conditions: Drosophila S3 cells, BODIPY lipid droplet/cell ratio, laser cytometry, cells loaded with oleic acid; for activity change, negative = inhibition: at 57.5 µM (top of the series). Put shortly:
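Cells seeded at 5,000 per well were treated with compounds over a concentration series and loaded with oleic acid (400 uM, as added). Lipid droplet fluorescence (488 nm excitation, 500-530 nm channel) was read by laser-scanning cytometry and normalized to 20 uM Triacsin C.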

In test [13] the target is Dual specificity protein kinase CLK4 (Homo sapiens) (UniProt Q9HAZ1). The test is described as follows: qHTS Assay for Inhibitors of CDC-like Kinase 4 (Kinase-Glo Assay) (AID 1770). Further: on the % scale 0 is the no-effect control and ±100 the full control effect; nearly all actives have a fitted effect of over 65% in size. The note with it: recombinant Clk4, Kinase-Glo ATP depletion luminescence; series mostly up to 66.7 µM. Put shortly: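 25 nM Clk4 with 100 uM RS repeat peptide and 1 uM ATP (final) in Tris pH7.5, 10 mM MgCl2, 4.5 h at room temperature. Remaining ATP measured by Kinase-Glo luciferase luminescence.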

The target is the same in test [14]. Kind of test: qHTS Assay for Inhibitors of CDC-like Kinase 4 (ADP-Glo Assay) (AID 1771). Further: on the % scale 0 is the no-effect control and ±100 the full control effect; nearly all actives have a fitted effect of over 70% in size. The note with it: recombinant CLK4, ADP-Glo luminescence; series mostly up to 80 µM. The method in brief: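 Kinase reaction: Clk4 at 25 nM, RS repeat peptide substrate at 100 uM, ATP at 1 uM, 1 hr, room temperature. Product ADP detected as luciferase signal via ADP-Glo.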

The target is the same in test [15]. The test is described as follows: qHTS Assay for Inhibitors of CDC-like Kinase 4 (ADP-FP Assay) (AID 1795). Further: on the % scale 0 is the no-effect control and ±100 the full control effect; nearly all actives have a fitted effect of over 60% in size. The note with it: Transcreener ADP fluorescence polarization; series mostly up to 50 µM. The method in brief:
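Recombinant Clk4 (6.25 nM) phosphorylated 100 uM RS repeat peptide with 1 uM ATP in 25 mM Tris pH 7.5, 10 mM MgCl2, 0.5 mM EGTA, 2.5 mM DTT, 0.01% Triton X-100 for 1 h. ADP was detected by Transcreener ADP2 competitive fluorescence polarization after 30 min at room temperature.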

In test [16] the target is Ubiquitin carboxyl-terminal hydrolase 1 (Homo sapiens) (UniProt O94782). The test is described as follows: Inhibitors of USP1/UAF1: Pilot qHTS (AID 504865).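 Further: rhodamine fluorescence freed from ubiquitin-rhodamine substrate followed over time; top concentration of the series differs between compounds; on the % scale 0 is the no-effect control and ±100 the full control effect; nearly all actives have a fitted effect of over 35% in size.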 The note with it: purified USP1/UAF1, Ub-rhodamine cleavage fluorescence; series mostly up to 54.9 µM. The method in brief: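 USP1/UAF1 complex at 1 nM preincubated 15 min at room temperature with compound, then Ub-Rho substrate added at 150 nM final. Fluorescence (480/540 nm) read kinetically in 50 mM HEPES pH 7.8, 0.5 mM EDTA, 1 mM TCEP, 0.1 mg/ml BSA, 0.01% Tween-20.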

Test [17] can be described thus: Primary qHTS for small molecule stabilizers of the endoplasmic reticulum resident proteome: Secreted ER Calcium Modulated Protein (SERCaMP) assay (AID 1508630). Further: on the % scale 0 is the no-effect control and ±100 the full control effect. The note with it: SH-SY5Y GLuc-SERCaMP (Gaussia luciferase released on ER calcium loss) secretion, thapsigargin, luminescence; series mostly up to 38.4 µM. Put shortly: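 GLuc-SERCaMP-expressing SH-SY5Y cells, pretreated 16 h with compound, are challenged with thapsigargin to empty ER calcium stores; after 4 h, coelenterazine is added directly to the medium and luminescence is imaged.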

The target of test [18] is 3',5'-cyclic-AMP phosphodiesterase 4B (Homo sapiens) (UniProt Q07343). The test is described as follows: qHTS Assay for Inhibitors of PDE-IV (AID 607; active means well fitted activation curve with a large enough effect in the main read-out, with a control signal flat, not every such curve was filed as active; further: % of control where 0% means no effect). The note with it: HEK293 ACTOne CNG channel cells, membrane potential fluorescence; series mostly up to 22.9 µM. Put shortly:
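ACTOne HEK293 cells carry a modified cAMP-gated CNG channel and express endogenous PDE4; plated 1000 cells/well, compounds up to 22.9 uM final. Membrane-potential dye fluorescence (ex 535/em 590) was read; parental cells received 10 uM forskolin + 100 uM RO 20-1724.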

Test [19] addresses Cytochrome P450 3A4 (Homo sapiens) (UniProt P08684). The test is described as follows: qHTS Assay for Inhibitors and Substrates of Cytochrome P450 3A4 (AID 884). Further: on the % scale 0 is the no-effect control and ±100 the full control effect; nearly all actives have a fitted effect of over 50% in size. The note with it: recombinant CYP3A4, Luciferin-PPXE luminescence; series mostly up to 57.1 µM. Put shortly:
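20 nM human CYP3A4 with 25 uM Luciferin-PPXE (at KM) in 200 mM KPO4, preincubated 10 min with compound; NADPH regeneration started a 60 min RT reaction. Luciferin detected by luminescence, normalized to 57 uM ketoconazole as full inhibition.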

[20] abbreviates: measured here: cell count channel max response.
The mark [21] stands for this setting: measured here: lipid channel max response.

Dual specificity protein kinase CLK4 (Homo sapiens), sequence (Q9HAZ1 whole entry, looked up): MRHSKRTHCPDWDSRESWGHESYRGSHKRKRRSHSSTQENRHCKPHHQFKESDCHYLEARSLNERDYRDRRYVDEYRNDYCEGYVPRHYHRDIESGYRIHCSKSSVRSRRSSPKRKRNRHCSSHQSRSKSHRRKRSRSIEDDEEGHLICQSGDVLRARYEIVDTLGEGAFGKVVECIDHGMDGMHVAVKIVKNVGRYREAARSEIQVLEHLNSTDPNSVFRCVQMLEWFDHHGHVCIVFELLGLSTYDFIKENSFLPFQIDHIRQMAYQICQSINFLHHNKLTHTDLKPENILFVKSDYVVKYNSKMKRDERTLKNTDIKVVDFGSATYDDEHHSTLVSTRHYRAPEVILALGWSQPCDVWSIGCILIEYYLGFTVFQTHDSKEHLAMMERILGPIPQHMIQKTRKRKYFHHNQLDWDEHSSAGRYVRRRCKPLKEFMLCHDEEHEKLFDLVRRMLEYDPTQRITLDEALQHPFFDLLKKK
Glucocorticoid receptor (Homo sapiens), sequence (P04150 whole entry, looked up, the tested form may be a part): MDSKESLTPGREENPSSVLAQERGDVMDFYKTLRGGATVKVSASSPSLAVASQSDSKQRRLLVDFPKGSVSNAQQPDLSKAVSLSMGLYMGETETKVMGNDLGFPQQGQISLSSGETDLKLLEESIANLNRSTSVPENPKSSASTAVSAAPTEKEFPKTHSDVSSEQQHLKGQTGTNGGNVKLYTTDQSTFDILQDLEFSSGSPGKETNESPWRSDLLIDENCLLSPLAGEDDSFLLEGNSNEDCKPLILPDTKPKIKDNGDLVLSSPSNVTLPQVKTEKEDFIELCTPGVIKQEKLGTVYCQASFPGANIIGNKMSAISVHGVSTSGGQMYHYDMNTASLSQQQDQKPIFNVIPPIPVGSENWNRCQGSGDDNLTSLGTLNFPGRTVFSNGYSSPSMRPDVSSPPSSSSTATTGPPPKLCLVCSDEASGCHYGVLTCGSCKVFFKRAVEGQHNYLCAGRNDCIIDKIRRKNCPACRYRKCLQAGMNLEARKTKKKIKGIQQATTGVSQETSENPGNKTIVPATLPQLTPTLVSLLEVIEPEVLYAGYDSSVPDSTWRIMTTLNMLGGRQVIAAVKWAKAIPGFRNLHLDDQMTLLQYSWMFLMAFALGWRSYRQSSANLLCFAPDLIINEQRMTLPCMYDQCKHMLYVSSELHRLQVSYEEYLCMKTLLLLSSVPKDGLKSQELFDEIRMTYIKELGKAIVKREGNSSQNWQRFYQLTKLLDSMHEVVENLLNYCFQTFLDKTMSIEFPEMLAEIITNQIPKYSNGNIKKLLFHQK
Cytochrome P450 3A4 (Homo sapiens), sequence (P08684 whole entry, looked up): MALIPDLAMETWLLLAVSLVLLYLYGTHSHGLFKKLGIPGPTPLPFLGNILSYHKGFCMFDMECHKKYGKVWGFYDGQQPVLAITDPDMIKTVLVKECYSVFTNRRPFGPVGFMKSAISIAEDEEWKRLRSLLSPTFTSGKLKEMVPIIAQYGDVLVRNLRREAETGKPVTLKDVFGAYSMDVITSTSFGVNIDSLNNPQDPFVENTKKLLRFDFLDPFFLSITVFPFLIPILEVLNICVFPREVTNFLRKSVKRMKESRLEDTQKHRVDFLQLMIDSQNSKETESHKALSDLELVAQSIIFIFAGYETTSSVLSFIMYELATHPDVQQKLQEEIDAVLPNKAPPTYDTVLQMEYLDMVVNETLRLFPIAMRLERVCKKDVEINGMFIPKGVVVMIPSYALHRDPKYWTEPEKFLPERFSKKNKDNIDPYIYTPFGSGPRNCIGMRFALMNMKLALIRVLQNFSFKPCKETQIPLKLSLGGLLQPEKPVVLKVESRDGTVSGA
Cytochrome P450 1A2 (Homo sapiens), sequence (P05177 whole entry, looked up): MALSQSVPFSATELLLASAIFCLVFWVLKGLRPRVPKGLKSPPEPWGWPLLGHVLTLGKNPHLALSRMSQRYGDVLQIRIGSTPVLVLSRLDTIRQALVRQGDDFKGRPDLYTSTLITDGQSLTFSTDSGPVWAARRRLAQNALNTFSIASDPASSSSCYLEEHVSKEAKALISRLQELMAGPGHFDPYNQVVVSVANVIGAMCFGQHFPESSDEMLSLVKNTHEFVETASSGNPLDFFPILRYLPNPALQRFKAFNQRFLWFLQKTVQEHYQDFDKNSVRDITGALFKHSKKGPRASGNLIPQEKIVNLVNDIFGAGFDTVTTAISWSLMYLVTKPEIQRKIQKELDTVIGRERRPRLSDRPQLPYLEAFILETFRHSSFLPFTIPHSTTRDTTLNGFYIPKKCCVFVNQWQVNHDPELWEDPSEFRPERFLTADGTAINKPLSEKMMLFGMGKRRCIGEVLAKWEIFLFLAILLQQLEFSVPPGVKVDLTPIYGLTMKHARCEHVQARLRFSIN
Lysosomal acid glucosylceramidase (Homo sapiens), sequence (P04062 whole entry, looked up): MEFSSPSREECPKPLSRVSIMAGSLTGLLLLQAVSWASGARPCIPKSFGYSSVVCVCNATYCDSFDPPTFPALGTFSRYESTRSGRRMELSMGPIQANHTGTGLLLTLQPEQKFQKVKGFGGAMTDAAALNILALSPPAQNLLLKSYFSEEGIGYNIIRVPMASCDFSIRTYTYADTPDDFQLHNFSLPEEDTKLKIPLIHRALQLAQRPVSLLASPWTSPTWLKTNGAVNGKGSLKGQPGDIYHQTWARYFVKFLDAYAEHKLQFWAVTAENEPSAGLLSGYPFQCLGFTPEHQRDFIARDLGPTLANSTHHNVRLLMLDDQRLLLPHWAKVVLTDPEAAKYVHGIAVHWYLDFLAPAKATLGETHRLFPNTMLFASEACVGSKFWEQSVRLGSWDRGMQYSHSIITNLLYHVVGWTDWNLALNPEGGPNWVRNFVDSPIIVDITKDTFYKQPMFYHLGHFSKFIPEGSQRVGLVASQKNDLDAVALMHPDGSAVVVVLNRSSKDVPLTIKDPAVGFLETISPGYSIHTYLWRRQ
Ubiquitin carboxyl-terminal hydrolase 1 (Homo sapiens), sequence (O94782 whole entry, looked up): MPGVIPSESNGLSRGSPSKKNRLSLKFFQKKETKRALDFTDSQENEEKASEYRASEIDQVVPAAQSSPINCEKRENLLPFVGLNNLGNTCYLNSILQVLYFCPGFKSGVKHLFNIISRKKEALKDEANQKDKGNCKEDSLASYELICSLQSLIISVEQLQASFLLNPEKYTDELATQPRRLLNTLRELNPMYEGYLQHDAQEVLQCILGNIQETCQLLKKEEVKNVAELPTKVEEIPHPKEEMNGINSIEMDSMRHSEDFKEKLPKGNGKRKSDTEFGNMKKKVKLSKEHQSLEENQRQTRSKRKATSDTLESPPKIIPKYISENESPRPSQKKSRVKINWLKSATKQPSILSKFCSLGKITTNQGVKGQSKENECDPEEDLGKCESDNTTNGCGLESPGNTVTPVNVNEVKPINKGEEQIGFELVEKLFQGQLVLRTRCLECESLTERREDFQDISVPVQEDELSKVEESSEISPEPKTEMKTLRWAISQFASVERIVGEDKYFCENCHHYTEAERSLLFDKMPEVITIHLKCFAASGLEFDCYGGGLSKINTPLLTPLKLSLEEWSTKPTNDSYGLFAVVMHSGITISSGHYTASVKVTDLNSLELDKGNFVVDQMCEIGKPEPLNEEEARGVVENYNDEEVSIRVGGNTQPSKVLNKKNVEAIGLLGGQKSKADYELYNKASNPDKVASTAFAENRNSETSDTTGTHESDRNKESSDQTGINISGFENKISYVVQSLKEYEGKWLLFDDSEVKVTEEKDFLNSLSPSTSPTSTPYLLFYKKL
3',5'-cyclic-AMP phosphodiesterase 4B (Homo sapiens), sequence (Q07343 whole entry, looked up): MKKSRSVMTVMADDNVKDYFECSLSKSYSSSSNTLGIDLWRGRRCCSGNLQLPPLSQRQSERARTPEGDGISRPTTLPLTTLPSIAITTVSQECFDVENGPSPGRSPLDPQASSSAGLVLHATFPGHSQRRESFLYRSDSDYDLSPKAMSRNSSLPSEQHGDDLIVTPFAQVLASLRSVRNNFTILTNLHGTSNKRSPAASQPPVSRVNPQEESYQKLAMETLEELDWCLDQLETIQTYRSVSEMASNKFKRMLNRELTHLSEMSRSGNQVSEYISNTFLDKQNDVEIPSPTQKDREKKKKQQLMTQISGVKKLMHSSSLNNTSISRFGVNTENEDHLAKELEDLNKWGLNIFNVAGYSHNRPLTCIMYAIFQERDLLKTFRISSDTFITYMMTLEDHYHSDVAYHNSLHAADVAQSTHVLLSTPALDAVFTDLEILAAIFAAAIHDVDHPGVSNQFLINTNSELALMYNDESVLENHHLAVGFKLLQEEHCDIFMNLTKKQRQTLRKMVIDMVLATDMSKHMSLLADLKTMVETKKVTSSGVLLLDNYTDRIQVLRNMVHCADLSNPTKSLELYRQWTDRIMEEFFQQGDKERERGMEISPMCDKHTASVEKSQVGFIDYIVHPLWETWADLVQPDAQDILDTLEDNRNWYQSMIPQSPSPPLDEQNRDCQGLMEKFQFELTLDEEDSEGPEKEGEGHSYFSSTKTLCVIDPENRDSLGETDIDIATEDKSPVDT
Cytochrome P450 2C9 (Homo sapiens), sequence (P11712 whole entry, looked up): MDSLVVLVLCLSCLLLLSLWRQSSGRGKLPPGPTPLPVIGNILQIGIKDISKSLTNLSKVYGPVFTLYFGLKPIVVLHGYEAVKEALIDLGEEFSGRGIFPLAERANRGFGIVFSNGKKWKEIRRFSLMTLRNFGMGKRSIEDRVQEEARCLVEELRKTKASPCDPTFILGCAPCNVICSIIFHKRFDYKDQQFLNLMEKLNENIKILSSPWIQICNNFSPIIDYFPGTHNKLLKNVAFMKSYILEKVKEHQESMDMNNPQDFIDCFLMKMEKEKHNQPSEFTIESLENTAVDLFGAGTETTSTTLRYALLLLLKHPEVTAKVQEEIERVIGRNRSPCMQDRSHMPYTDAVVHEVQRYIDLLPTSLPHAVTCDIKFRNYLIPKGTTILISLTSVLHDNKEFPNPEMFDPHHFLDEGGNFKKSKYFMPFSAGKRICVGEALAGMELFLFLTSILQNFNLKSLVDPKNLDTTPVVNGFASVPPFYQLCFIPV

Turning to `COc1ccccc1CCn1c(=O)c(-c2cccc(F)c2)nc2cncnc21`, the Potency was > 11.4 µM (inactive) in test [1]; 1.58 µM (active) in test [3]; > 9.22 µM (inactive) in test [6]; > 46 µM (inactive) in test [7]; 2.51 µM (active) in test [9]. Also, the activity change, negative = inhibition in test [2] was -14.2% (inactive); in [4], -17.1% (inactive); in test [12], 6.88% (inactive). Also, in [5], the activity, negative = inhibition is 3.83% (inactive). Also, the compound was classed as inactive in [8]. The Potency entry in [10], in test [13], in test [14], in test [15], in test [16] and in test [17] was “inactive” in each case. Besides, the activation in [11] is -1.08% (inactive). For the same compound, the max response was 18.2% in test [12] (setting [20]) and 19.8% in [12] (setting [21]).
As to `CNc1cc(-c2ccccc2C(F)(F)F)ncn1`, the Potency in [1] is > 11.4 µM (inactive); in test [3] it was 15.8 µM (active); in test [6], > 46 µM (inactive); in [7], > 46 µM (inactive); in [10], 15.8 µM (active). The activity change, negative = inhibition is 4.62% (inactive) in [2], 1.13% (inactive) in [4] and 1.87% (inactive) in [12]. Besides, in [5], the activity, negative = inhibition was 7.97% (inactive). For the same compound, the outcome in test [8] was inactive. Moreover, the Potency result in [18], in [19], in test [13], in test [14], in [15] and in [16] was “inactive” in each case. Besides, in test [17], the Potency result is “inactive”. For the same compound, the activation in test [11] is 17.1% (inactive). In addition, the max response in [12] (setting [20]) is 21.4%; in [12] (setting [21]), 21.2%.
